Assay results: PubChem BioAssay (NCATS)
Records with an inconclusive call do not appear. Active and inactive are the calls of the source. Unless noted, the call rests on the fitted dose curve; in most records, active means well fitted inhibition curve with a large enough effect; inconclusive means small, poorly fitted or top-dose-only effect; inactive means no such curve, though single readings can be large or run the other way.

How the values were obtained:
[1] = High-throughput drug toxicity screening in the BPDCN cell line Gen2.2 (AID 1224824; call rule not given here;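 further: cells exposed to compounds for 48 h before reading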); conditions: Gen2.2 BPDCN cells; at 45.8 µM (top of the series) unless noted
Outline: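 Seed 500 exponentially growing Gen2.2 cells/well; add compounds by pin tool; incubate 48 h, 37 °C, 5% CO2; add CellTiter-Glo, 15 min RT; read luminescence. % activity vs DMSO (100%) and bortezomib (0%).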

[2] = High-throughput drug toxicity screening in the BPDCN cell line Cal-1 (AID 1224825; call rule not given here); conditions: Cal-1 BPDCN cell viability, qHTS; at 45.8 µM (top of the series) unless noted
Outline: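 CellTiter-Glo luminescence after 48 h compound exposure; percent activity scaled with DMSO as 100% and bortezomib (9.2 uM final) as 0%. Cal-1 cells seeded at 500/well in RPMI, 10% FBS, no phenol red.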

[3] = qHTS assay for measurement of the activity of small molecule inhibitors on Zika virus induced Caspase-3 activity in human iPSC derived neural progenitor cells (hNPCs) (AID 1224857); further: nearly all actives have a fitted effect of over 65% in size; further: potency means the concentration at half of the fitted maximal effect
Outline: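 Zika virus (2 FFU/cell) infection of human iPSC-derived NPCs, 6 h, following 1 h compound preincubation. Read-out: Caspase-Glo 3/7 luminescence.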

[4] = qHTS assay for measurement of the activity of small molecule inhibitors on Zika virus induced Caspase-3 activity in human astrocytoma cells (AID 1224859); further: potency means the concentration at half of the fitted maximal effect
Outline: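 Caspase activation in ZIKV-infected SNB-19 cells (2 FFU/cell, 6 h) measured by Caspase-Glo 3/7 luminescence after 30 min RT; compound pre-incubated 1 h; normalised to uninfected and infected controls.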

[5] = qHTS Screen of the MIPE 4.0 Collection Against Ewings Sarcoma (RDES) (AID 1259252); further: nearly all actives have a fitted effect of over 35% in size; further: potency means the concentration at half of the fitted maximal effect
Outline: (§1)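 Dose series incubated 48 h with cells in RPMI plus 5% FBS, glutamine and penicillin/streptomycin; cell viability then quantified via CellTiter-Glo.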

[6] = qHTS Screen of the MIPE 4.0 Collection Against Ewings Sarcoma (EW8) (AID 1259255); further: nearly all actives have a fitted effect of over 35% in size; further: potency means the concentration at half of the fitted maximal effect;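 on viability: 100% = DMSO-treated cells and 0% = medium-only wells without cells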
Outline: as §1

[7] = P-glycoprotein substrates identified in KB-3-1 adenocarcinoma cell line, qHTS therapeutic library screen (AID 1346986); further: nearly all actives have a fitted effect of over 60% in size;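 further: potency means the concentration at half of the fitted maximal effect; potency is for cytotoxicity meaning loss of cell viability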
Outline: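 In 1536-well format, 500 cells/well received pinned compound titrations and were incubated 72 h, 5% CO2. Viability was read by CellTiter-Glo; cytotoxic if AC50 < 10 uM and efficacy >50%.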

[8] = qHTS profiling of the MIPE4 collection as inhibitors of Plasmodium falciparum (3D7) proliferation (AID 743344; call rule not given here;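 further: scaled between DMSO vehicle wells and 0.29 µM artemisinin as full inhibition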); conditions: P. falciparum 3D7 in erythrocytes, SYBR Green DNA fluorescence, 72 h; at 28.5 µM (top of the series) unless noted
Outline: (§2)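 Parasite DNA was quantified by SYBR Green I fluorescence (ex 485, em 535 nm) after overnight lysis in saponin/Triton buffer at room temperature. Cultures at 0.3% parasitemia and 2.5% hematocrit were first exposed to compound for 72 h at 37 C; signals were normalised to artemisinin (0.29 uM) and vehicle wells.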

[9] = qHTS profiling of the MIPE4 collection as inhibitors of Plasmodium falciparum (DD2) proliferation (AID 743345; call rule not given here); conditions: P. falciparum Dd2 in erythrocytes, SYBR Green DNA, 72 h; at 28.5 µM (top of the series) unless noted
Outline: as §2

[10] = qHTS profiling of the MIPE4 collection as inhibitors of Plasmodium falciparum (DD2) proliferation (Rep 2) (AID 743346; call rule not given here); conditions: P. falciparum Dd2 in erythrocytes, SYBR Green DNA, 72 h; at 28.5 µM (top of the series) unless noted
Outline: as §2

[11] = qHTS Screen of the MIPE 4.0 Collection Against Ewings Sarcoma (TC32) (AID 1259256); further: nearly all actives have a fitted effect of over 45% in size; further: potency means the concentration at half of the fitted maximal effect
Outline: as §1

[12] = qHTS profiling of the MIPE4 collection as inhibitors of Plasmodium falciparum (HB3) proliferation (AID 743347; call rule not given here;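 further: plate controls were DMSO vehicle wells for no effect and artemisinin wells for full effect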); conditions: P. falciparum HB3 in erythrocytes, SYBR Green DNA, 72 h; at 28.5 µM (top of the series) unless noted
Outline: as §2

[13] = qHTS Screen of the MIPE 4.0 Collection Against Ewings Sarcoma (TC71) (AID 1259253); further: potency means the concentration at half of the fitted maximal effect; nearly all actives have a fitted effect of over 40% in size
Outline: as §1

SMILES | cell viability, % of control (lower = more cytotoxic) [1] | viability (% of control) [2] | Potency [3] | Potency [4] | Potency [5] | Potency [6] | Potency [7] | parasite growth, % of DMSO control [8] | parasite growth remaining, % of DMSO control (lower = more inhibition) [9] | parasite growth, % of control (lower = inhibition) [10] | Potency [11] | growth, % of control [12] | Potency [13]
CCN1C[C@H](C)n2c(c(O)c3c(=O)n(Cc4ccc(F)c(Cl)c4)nc(C(=O)NC)c32)C1=O | 108% | 113% | inactive | inactive | inactive | inactive | inactive |  |  |  |  |  | 
CCN1CCN(c2ccc(Nc3cc(N(C)C(=O)Nc4c(Cl)c(OC)cc(OC)c4Cl)ncn3)cc2)CC1 | 147% | 90.9% | inactive | inactive | inactive | inactive |  | 4.57% | 5.88% | 8.62% | inactive |  | 
COc1ccc(C=CC(=O)Nc2ccccc2C(=O)O)cc1OC | 188% | 104% | 2640 nM (active) | 2640 nM (active) | inactive | inactive |  | 24.6% | 90.5% | 48.9% | inactive | 32% | 
COc1ccc(-c2cc3nccn3c(Nc3ncccc3C(N)=O)n2)cc1OC | 47.7% | 26.1% | inactive | inactive | 14800 nM (active) |  | 6510 nM (active) | 4.5% | 9.28% | 5.75% |  | 2.93% | 2640 nM (active)
C[C@H](CCC(=O)O)[C@H]1CC[C@H]2[C@H]3[C@@H](CC[C@]12C)[C@@]1(C)CC[C@@H](O)C[C@H]1C[C@@H]3O | 75.1% | 35.2% | inactive | inactive | inactive | 18700 nM (active) |  |  |  |  | inactive |  | 
Cc1cc(OCCCS(C)(=O)=O)cc(C)c1-c1cccc(COc2ccc3c(c2)OC[C@H]3CC(=O)O)c1 | 168% | 91.1% | inactive | inactive | inactive | 20900 nM (active) |  | 52.2% | 34.3% | 61.9% | inactive | 90.9% | 
C[C@@]1(C(=O)Nc2ccc(F)nc2)CCCN1c1nc(Nc2cc(C3CC3)[nH]n2)c2cccn2n1 | 131% | 17.3% | inactive | inactive | 2640 nM (active) | 1050 nM (active) |  | 10.3% | 14.6% | 23.8% | 418 nM (active) | 4.94% | 
C[C@@H]1[C@H](O)[C@@H](C)C=CC=CC=CC=CC=CC=CC=C[C@H](O[C@@H]2O[C@H](C)[C@H](O)[C@H](N)[C@@H]2O)C[C@@H]2O[C@](O)(C[C@@H](O)C[C@@H](O)[C@H](O)CC[C@@H](O)C[C@@H](O)CC(=O)O[C@H]1C)C[C@H](O)[C@@H]2C(=O)O | 485% | 4.45% | inactive | inactive | 105 nM (active) | 1180 nM (active) |  | 16.7% | 9.78% | 7.41% | 743 nM (active) | 29.7% | 
O=C(c1ccc(F)c(F)c1Nc1ccc(I)cc1F)N1CC(O)([C@H]2CCCCN2)C1 | 3.78% | 2.16% | inactive | inactive | 26400 nM (active) | 23500 nM (active) |  | 11% | 11.1% | 20.2% | 20900 nM (active) | 4.74% | 
